A selection: hits, their analogues and other compounds. The true share with any hit is near 3.1%.
PK Bst: Pyruvate Kinase; purified pyruvate kinase, luminescence ATP production; ribose 5-phosphate activator present at AC10; Potency, µM; 51,000 tested, 1.2% active; AID 361, 2006; in the data active means potency below about 11 µM; inconclusive means mostly about 12 µM to 25 µM;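 the screen sought inhibitors and activators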
Caspase-7 inhib: qHTS Assay for Allosteric/Competitive Inhibitors of Caspase-7 | 75,000 tested, 0.02% active | recombinant caspase-7, Ac-DEVD-AFC fluorescence rate | AID 889, 2007 | Potency, µM (titrated, usually from 57.5 µM), actives largely listed as inhibitors; active means well fitted inhibition curve with a large enough effect in the main read-out, with a control signal flat, not every such curve was filed as active; inconclusive means small, poorly fitted or top-dose-only effect, or a change in a side signal
Target sequence (P55210 24-198 limits assumed): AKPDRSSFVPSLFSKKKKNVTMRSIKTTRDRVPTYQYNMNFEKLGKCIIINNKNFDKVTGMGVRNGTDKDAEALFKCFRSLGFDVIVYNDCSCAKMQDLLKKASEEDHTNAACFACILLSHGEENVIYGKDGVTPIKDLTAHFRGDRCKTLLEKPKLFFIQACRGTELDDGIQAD
Target sequence (P55210 207-303 limits assumed): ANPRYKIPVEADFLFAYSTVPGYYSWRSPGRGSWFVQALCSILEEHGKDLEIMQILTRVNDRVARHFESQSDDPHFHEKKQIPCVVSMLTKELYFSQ
GBA activity: Glucocerebrosidase | Lysosomal acid glucosylceramidase (Homo sapiens), P04062 | purified enzyme, resorufin glucoside fluorescence (screen aimed at inhibitors), 20 min | Potency, µM | 48,000 tested, 1.1% active | AID 360, 2006; in the data active means potency below about 15 µM; inconclusive means mostly about 16 µM to 33 µM;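 further: the screen sought inhibitors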
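Wild-type enzyme at 0.2 nM final in 50mM citric acid/KH2PO4, 10mM sodium taurocholate, 0.01% tween-20, pH 5.9, with resorufin beta-D-glucopyranoside at 30 uM final. Compounds titrated, 20 min at RT, red fluorescence read; AC50 from titration.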
Casp1 inh: qHTS Assay for Allosteric/Competitive Inhibitors of Caspase-1. P29466. Caspase-1 enzyme, Ac-WEHD-AFC fluorogenic rate. Potency, µM (series often up to 57.5 µM), most hits filed as inhibitors. 75,000 tested, 0.03% active
Target sequence (P29466 120-297 limits assumed): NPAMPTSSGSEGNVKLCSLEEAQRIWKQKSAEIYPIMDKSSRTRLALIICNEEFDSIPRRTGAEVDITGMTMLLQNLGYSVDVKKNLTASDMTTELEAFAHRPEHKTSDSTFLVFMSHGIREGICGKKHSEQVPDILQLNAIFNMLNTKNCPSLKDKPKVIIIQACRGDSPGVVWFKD
Target sequence (P29466 317-404 limits assumed): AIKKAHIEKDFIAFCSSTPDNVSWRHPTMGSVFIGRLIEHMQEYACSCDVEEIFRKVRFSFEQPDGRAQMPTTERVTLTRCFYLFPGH
FLuc inh: qHTS Assay for Inhibitors of Firefly Luciferase | AID 411, 2009 | 72,000 tested, 2.2% active | Potency, µM (doses to about 57.1 µM), most hits filed as inhibitors | purified firefly luciferase, luminescence, 8 min; further: nearly all actives have a fitted effect of over 40% in size
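Inhibition of light generation by firefly luciferase from ATP and luciferin was profiled with concentration-response curves per sample, ATP held at 10 uM within the enzyme's linear range. Plates were read by luminescence after an 8-minute ambient incubation.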
Numbers stand for hits; n = inactive; u = inconclusive; x = no result shown; [ ] = dose if it differs, or a comment. Unless noted, the call rests on the fitted dose curve; in most records, active means well fitted inhibition curve with a large enough effect; inconclusive means small, poorly fitted or top-dose-only effect; inactive means flat fitted curve, though single readings scatter.

SMILES	PK Bst	Caspase-7 inhib	GBA activity	Casp1 inh	FLuc inh
C=C(C)Cn1c(SCC#N)nc2ccccc2c1=O	n	n	n	n	n
Cc1ccc2[nH]c(-c3ccccc3)cc(=O)c2c1	x	n	x	n	5.01µM
Clc1ccccc1-c1nc(-c2cccnc2)no1	u	n	n	n	13µM
Cc1ccccc1/C=C\C1=NCCN1	x	n	x	n	n
Cc1nn(C(=O)c2cccs2)c(N)c1-c1ccccc1	x	n	x	n	15.8µM
O=C(O)c1ccccc1NS(=O)(=O)c1cccc2ccccc12	x	n	x	n	x
CC(C)CNc1nc2ncnc(N)c2[nH]1	x	n[11.5 µM]	x	n[11.5 µM]	n[11.4 µM]
Oc1ccccc1Nc1nc(NCC2CCCO2)c2ccccc2n1 (centres undefined)	x	n	0.43	n	n
O=Nc1ccc(Nc2ccccc2)cc1	x	n	x	n	x
CCOC(=O)c1c(C)nc2sccn12	n	n	n	n	n
N#Cc1nc(COc2ccccc2)oc1NCCCn1ccnc1	n	n	x	n	n
O=C(c1ccc2c(c1)OCCO2)C1CCN(S(=O)(=O)c2ccc(F)cc2)CC1	10	n	n	n	n
COc1cc(-c2ccc(N=Nc3ccc4c(S(=O)(=O)O)cc(S(=O)(=O)O)c(N)c4c3O)c(OC)c2)ccc1N=Nc1ccc2c(S(=O)(=O)O)cc(S(=O)(=O)O)c(N)c2c1O	x	n	x	n	n
Cc1cc(=O)n2[nH]c(-c3ccccc3Cl)cc2n1	x	n	n	n	16µM
N#Cc1nc(COc2ccc(Br)cc2)oc1NCCCn1ccnc1	n	n	14.4	n	n
O=C(c1ccc2c(c1)OCO2)N1CCN(c2ccccc2)CC1	n	n	n	n	n
CCOc1ccc(-c2nc(C#N)c(N3CCN(C)CC3)o2)cc1	u	n	u	n	n
Cc1cccc2cc(CN(Cc3nnnn3Cc3ccco3)C3CCCC3)c3nnnn3c12	n	n	9.8	n	n
c1ccc(-c2nc(-c3ccncc3)no2)cc1	n	n	x	n	n
O=C(Nc1nc(-c2ccc(Cl)s2)cs1)c1cccs1	u	n	n	n	n
COc1cc(NC(=O)CN2CCN(S(=O)(=O)c3ccc(C(C)C)cc3)CC2)cc(OC)c1	n	n	15	n	n
CCN1C(=S)SC(=O)C1=C1C=C(C)N(CCO)C(C)=C1	x	n	n	n	u
CCS(=O)(=O)Nc1ccc(-c2nnc(SCC(=O)c3ccc(NC(C)=O)c(OC)c3)o2)cc1	n	n	n	n	n
CC(C)S	x	n	x	n	x
CC1(C)S[C@@H]2[C@H](NC(=O)C3(N)CCCCC3)C(=O)N2[C@@H]1C(=O)O	x	n[11.5 µM]	x	n[11.5 µM]	n[11.4 µM]
SMILES	PK Bst	Caspase-7 inhib	GBA activity	Casp1 inh	FLuc inh
COc1ccc(OCCSc2ncccn2)cc1	x	n	n	n	25.1µM
O=C(O)CNC(=O)c1ccccc1O	x	n[11.5 µM]	x	n[11.5 µM]	n[11.4 µM]
COc1ccc(OC)c(CCNC(=O)Cn2sc3nc(C)cc(C)c3c2=O)c1	x	n	x	n	10µM
CC(CN(C)C)NC(=O)c1ccc(Cc2nc3ccccc3[nH]2)cc1 (centres undefined)	x	n	x	n	x
COc1ccc2oc(=N)c(C(=O)Nc3ccccc3)cc2c1	8.2	n	n	u	32µM
O=C(NCC12CC3CC(CC(C3)C1)C2)c1cc2n(n1)C(C(F)(F)F)CC(c1ccco1)N2 (centres undefined)	n	n	13.1	n	n
Cn1c(CNc2nc3ccccc3n2C)nc2ccccc21	x	n	x	n	n
COc1cccc(-c2nn(C)c3sc(C(=O)N4CCN(c5ccccn5)CC4)cc23)c1	7.3	n	n	n	n
CC[C@H](C)[C@@H]1O[C@]2(CC[C@@H]1C)C[C@H]1C[C@H](CC=C(C)[C@@H](O[C@H]3C[C@H](OC)[C@H](O[C@H]4C[C@H](OC)[C@H](O)[C@H](C)O4)[C@H](C)O3)[C@@H](C)C=CC=C3CO[C@@H]4[C@@H](O)C(C)=C[C@H](C(=O)O1)[C@@]34O)O2	x	n	x	n	n
O=S(=O)(c1ccc2c(c1)OCCO2)N1CCC(n2cnc3cc(F)ccc32)CC1	n	n	x	n	n
CC(C)(C)c1ccc(-c2nc(C#N)c(NCc3ccncc3)o2)cc1	x	n	n	n	20µM
CC(=O)C1(C)CC2=C(CCCC2(C)C)CC1C (centres undefined)	x	n	x	n	x
O=C(Nc1nnc(-c2ccccc2Cl)o1)c1ccco1	x	n	n	n	13µM
COc1ccccc1-c1nc2s/c(=C\c3cccs3)c(=O)n2n1	x	n	5.8	n	u
O=C(NCc1ccccc1)c1c[nH]c2ccc(S(=O)(=O)Nc3ccc4c(c3)OCCO4)cc2c1=O	n	n	u	n	n
CCn1c(=N)n(CC(=O)OC)c2ccccc21	n	n	n	n	n
N#CCc1ccccc1[N+](=O)[O-]	x	n	x	n	x
COc1cccc(C(=O)NC2=NCCS2)c1	n	n	n	n	15.8µM
CCN1C=CC(=C2C(=O)c3ccccc3C2=O)C=C1	x	n	x	n	0.32µM
c1cncc(-c2nc(-c3ccc4c(c3)OCO4)cs2)c1	u	n	n	n	13µM
c1ccc(-c2ccc(N3CCCC4(CCNCC4)C3)cc2)cc1	x	n	x	n	n[11.4 µM]
C/C(=N/O)[C@@H]1C[C@H](CC(=O)O)C1(C)C	x	n[11.5 µM]	x	n[11.5 µM]	n[11.4 µM]
C[C@@]12CC[C@@H]3[C@@H](CC[C@H]4C[C@@H](O)CC[C@]43C)[C@H]1CC[C@@H]2c1cc(C(F)(F)F)n[nH]1	x	n[11.5 µM]	x	n[11.5 µM]	n[11.4 µM]
CCCOc1ccc(-c2nc(C#N)c(N3CCN(CC)CC3)o2)cc1	5.8	n	u	n	n
N=c1n(Cc2ccccc2)c2ccccc2n1CC(O)c1ccco1 (centres undefined)	n	n	n	n	n
SMILES	PK Bst	Caspase-7 inhib	GBA activity	Casp1 inh	FLuc inh
Cc1ccc(Nc2nc(N)nc(CN3CCN(c4ccccc4)CC3)n2)cc1Cl	n	n	4.2	n	n
CCOc1ccc2[nH]c(=O)c(CN(Cc3cccs3)Cc3nnnn3C(C)(C)CC)cc2c1	n	n	15	n	n
N#Cc1nc(-c2ccc(OCc3ccccc3Cl)cc2)oc1NCCCn1ccnc1	2.62	n	u	n	n
CCOC(=O)c1c(C)nc2c3ccccc3ccn12	6.9	n	n	n	10µM
Cc1cc(=O)oc2c(OS(C)(=O)=O)c(OS(C)(=O)=O)ccc12	x	n[11.5 µM]	x	n[11.5 µM]	n[11.4 µM]
O=C(O)c1ccccc1NS(=O)(=O)c1ccc(F)c(Cl)c1	x	n	x	n	x
CCOc1ccc2[nH]c(C)c(CN(C)C)c(=O)c2c1	x	n	x	n	n
Cc1ccc(OCc2nc(C#N)c(NCCCn3ccnc3)o2)cc1	n	n	x	n	n
COc1cccc(C(=O)Nc2ccc(NC(=O)C3CC3)cn2)c1	x	n	n	n	7.94µM
COc1ccc(OCC(O)Cn2c(=N)n(Cc3ccccc3)c3ccccc32)cc1 (centres undefined)	n	n	14	n	n
COc1ccccc1N1CCN(S(=O)(=O)c2ccc(Cl)s2)CC1	11	n	n	n	n
O=C1/C(=C/Nc2ccc3c(c2)OCO3)CCc2ccccc21	x	u	x	u	0.63µM
COc1cccc(C(=O)Nc2ccc(C)cc2)c1	u	n	n	n	10µM
Nc1cc(S(N)(=O)=O)ccc1SSc1ccc(S(N)(=O)=O)cc1N	x	n[11.5 µM]	x	n[11.5 µM]	n[11.4 µM]
O=C(O)[C@@H]1[C@@H]2C[C@H]([C@@H](Br)[C@H]2N2C(=O)CCC2=O)[C@@H]1C(=O)O	x	n[11.5 µM]	x	n[11.5 µM]	n[11.4 µM]
CCn1c(=N)n(CCOc2ccc(OC)cc2)c2ccccc21	n	n	6.9	n	n
